Assay results from PubChem BioAssay (Tox21).
Inconclusive results are not listed. Entries that show only a call come without a potency. A number with no mark means an inactive call. Active and inactive are the calls of the source. Unless noted, the call rests on the fitted dose curve; in most records, active means well fitted curve in the direction sought with a large enough effect in the repeat runs; inconclusive means weak or mixed curves; inactive means no such curve, though single readings can be large; an effect the other way counts as inactive or inconclusive.

Tests used:
[1] = qHTS assay to identify small molecule antagonists of the thyroid receptor (TR) signaling pathway - cell viability counter screen (AID 743064); further: nearly all actives have a fitted effect of over 50% in size
How it was run: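 GH3.TRE-Luc rat pituitary cells carrying a TRE-luciferase reporter were treated with compound plus 1 nM T3 (final) for 23.5 h at 37 °C. Viability was then read in the same wells by CellTiter-Fluor fluorescence after a further 30 min.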

[2] = tested on: thyroid hormone receptor (rat, GH3 cells); experiment: qHTS assay to identify small molecule agonists of the thyroid receptor (TR) signaling pathway (AID 743066; calls by dose curve)
[3] = molecular target: Estrogen receptor (Homo sapiens) (UniProt P03372); experiment: qHTS assay to identify small molecule antagonists of the estrogen receptor alpha (ER-alpha) signaling pathway (AID 743069; active means well fitted curve in the direction sought with a large enough effect in the signal ratio in the repeat runs, not every such curve was filed as active; the % refers to the signal ratio)
Chain of Estrogen receptor (Homo sapiens) (P03372 whole entry, looked up): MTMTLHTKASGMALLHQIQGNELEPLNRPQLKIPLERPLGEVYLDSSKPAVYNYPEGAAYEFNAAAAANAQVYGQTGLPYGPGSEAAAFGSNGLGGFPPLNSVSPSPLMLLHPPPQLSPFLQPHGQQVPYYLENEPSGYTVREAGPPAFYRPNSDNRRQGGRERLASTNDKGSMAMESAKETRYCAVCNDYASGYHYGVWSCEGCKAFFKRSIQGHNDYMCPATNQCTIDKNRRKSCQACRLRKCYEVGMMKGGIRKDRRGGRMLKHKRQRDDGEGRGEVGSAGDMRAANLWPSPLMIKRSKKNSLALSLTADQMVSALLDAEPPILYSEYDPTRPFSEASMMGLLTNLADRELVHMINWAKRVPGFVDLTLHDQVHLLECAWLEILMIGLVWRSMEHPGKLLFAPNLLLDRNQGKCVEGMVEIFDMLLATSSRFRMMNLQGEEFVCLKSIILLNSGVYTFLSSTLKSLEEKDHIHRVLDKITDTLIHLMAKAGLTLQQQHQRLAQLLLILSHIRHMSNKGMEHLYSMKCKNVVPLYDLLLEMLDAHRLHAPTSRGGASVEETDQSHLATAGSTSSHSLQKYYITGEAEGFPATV
How it was run: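 A 17beta-estradiol challenge was applied right after compound transfer to ER-alpha-UAS-bla HEK293 cells previously kept in charcoal-stripped serum. Plates stood 18 hr at 37C and 5% CO2; fluorescence was read following 2 hr FRET substrate loading at room temperature.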

[4] = qHTS assay to identify small molecule antagonists of the estrogen receptor alpha (ER-alpha) signaling pathway - cell viability counter screen (AID 743074; calls by dose curve;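 further: HEK293 cells carrying ER-alpha-UAS-bla reporter stimulated with 17beta-estradiol; nearly all actives have a fitted effect of over 45% in size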)
[5] = molecular target: Estrogen receptor (Homo sapiens) (UniProt P03372); experiment: qHTS assay to identify small molecule agonists of the estrogen receptor alpha (ER-alpha) signaling pathway (AID 743075; calls by dose curve;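 further: HEK293 GripTite cells with ER-alpha and UAS-driven beta-lactamase reporter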)
[6] = molecular target: Estrogen receptor (Homo sapiens) (UniProt P03372); experiment: qHTS assay to identify small molecule agonists of the estrogen receptor alpha (ER-alpha) signaling pathway using the BG1 cell line (AID 743079); further: nearly all actives have a fitted effect of over 20% in size; further: potency means the concentration at half of the fitted maximal effect
[7] = qHTS assay to identify small molecule antagonists of the estrogen receptor alpha (ER-alpha) signaling pathway using the BG1 cell line (AID 743080; calls by dose curve;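 further: BG1 cells stimulated with 17beta-estradiol alongside compound; series mostly up to about 70 µM; nearly all actives have a fitted effect of over 25% in size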)
How it was run: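 Luciferase inhibition measured with ONE-Glo after 30 min at RT in BG1Luc4E2 cells given test compounds and 17beta-estradiol for 21.5 h at 37 C; CellTiter-Fluor viability read in the same wells beforehand.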

[8] = qHTS assay to identify small molecule antagonists of the estrogen receptor alpha (ER-alpha) signaling pathway using the BG1 cell line - cell viability counter screen (AID 743081);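 further: compound given together with 17beta-estradiol as the ER stimulus; series mostly up to about 70 µM; nearly all actives have a fitted effect of over 45% in size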
[9] = qHTS assay to identify aromatase inhibitors - cell viability counter screen (AID 743084);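 further: cells stimulated with testosterone during compound exposure; nearly all actives have a fitted effect of over 55% in size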
[10] = molecular target: Aryl hydrocarbon receptor (Homo sapiens) (UniProt P35869); experiment: qHTS assay to identify small molecule that activate the aryl hydrocarbon receptor (AhR) signaling pathway (AID 743085); further: nearly all actives have a fitted effect of over 15% in size; further: potency means the concentration at half of the fitted maximal effect;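 on activation: HG2L7.5c1 human HepG2 liver cells with stably integrated DRE-driven firefly reporter; series mostly up to about 70 µM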
Chain of Aryl hydrocarbon receptor (Homo sapiens) (P35869 whole entry, looked up): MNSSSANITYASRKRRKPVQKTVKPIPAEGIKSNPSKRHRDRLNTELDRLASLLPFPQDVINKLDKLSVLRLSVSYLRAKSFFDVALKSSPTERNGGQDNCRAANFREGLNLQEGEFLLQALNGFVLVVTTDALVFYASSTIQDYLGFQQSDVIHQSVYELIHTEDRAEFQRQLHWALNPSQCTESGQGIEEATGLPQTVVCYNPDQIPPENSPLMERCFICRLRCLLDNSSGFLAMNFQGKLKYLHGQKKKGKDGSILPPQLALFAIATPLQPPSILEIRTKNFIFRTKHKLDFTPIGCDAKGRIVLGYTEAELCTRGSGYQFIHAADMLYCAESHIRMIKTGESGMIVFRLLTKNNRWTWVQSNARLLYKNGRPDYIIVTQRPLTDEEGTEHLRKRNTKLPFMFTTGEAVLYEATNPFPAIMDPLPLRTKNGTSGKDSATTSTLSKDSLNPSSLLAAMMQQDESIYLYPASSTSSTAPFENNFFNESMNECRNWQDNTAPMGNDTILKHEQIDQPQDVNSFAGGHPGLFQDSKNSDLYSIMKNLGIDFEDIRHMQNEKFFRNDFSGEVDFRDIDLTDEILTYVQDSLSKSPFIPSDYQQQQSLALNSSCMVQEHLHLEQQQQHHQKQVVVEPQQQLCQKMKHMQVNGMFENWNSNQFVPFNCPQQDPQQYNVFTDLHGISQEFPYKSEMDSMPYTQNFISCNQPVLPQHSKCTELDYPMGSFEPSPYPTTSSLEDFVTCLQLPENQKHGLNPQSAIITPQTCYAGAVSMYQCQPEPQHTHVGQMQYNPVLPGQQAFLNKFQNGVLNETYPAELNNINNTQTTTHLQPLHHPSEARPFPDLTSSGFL
How it was run: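 HepG2 cells (HG2L7.5c1) stably carrying a firefly luciferase reporter driven by 20 dioxin responsive elements were exposed to compound for 24 h at 37C after a 5 h settling period; luminescence rise (ONE-Glo) indicated activation.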

[11] = molecular target: Peroxisome proliferator-activated receptor gamma (Homo sapiens) (UniProt P37231); experiment: qHTS assay to identify small molecule agonists of the peroxisome proliferator-activated receptor gamma (PPARg) signaling pathway (AID 743094; active means well fitted activation curve with a large enough effect in the signal ratio in the repeat runs, not every such curve was filed as active; the % refers to the signal ratio)
Chain of Peroxisome proliferator-activated receptor gamma (Homo sapiens) (P37231 whole entry, looked up): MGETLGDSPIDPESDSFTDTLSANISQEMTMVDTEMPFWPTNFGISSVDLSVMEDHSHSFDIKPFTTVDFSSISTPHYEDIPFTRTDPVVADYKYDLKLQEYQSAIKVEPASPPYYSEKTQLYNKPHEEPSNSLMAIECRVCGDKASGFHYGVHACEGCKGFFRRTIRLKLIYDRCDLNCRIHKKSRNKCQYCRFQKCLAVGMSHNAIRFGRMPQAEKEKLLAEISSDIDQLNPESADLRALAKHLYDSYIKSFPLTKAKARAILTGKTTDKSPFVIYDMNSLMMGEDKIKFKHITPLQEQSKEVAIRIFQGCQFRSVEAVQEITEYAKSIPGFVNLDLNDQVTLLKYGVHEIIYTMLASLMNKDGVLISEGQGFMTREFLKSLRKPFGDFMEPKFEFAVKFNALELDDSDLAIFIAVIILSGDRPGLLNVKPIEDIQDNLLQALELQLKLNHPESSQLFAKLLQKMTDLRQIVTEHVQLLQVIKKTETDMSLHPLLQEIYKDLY
How it was run: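 Agonism was assessed in a beta-lactamase reporter system, HEK293H cells with a stably integrated UAS-bla construct under PPARg control; the 17 h treatment at 37C preceded a 1 h room-temperature FRET substrate read.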

[12] = molecular target: Peroxisome proliferator-activated receptor gamma (Homo sapiens) (UniProt P37231); experiment: qHTS assay to identify small molecule antagonists of the peroxisome proliferator-activated receptor gamma (PPARg) signaling pathway (AID 743191; calls by dose curve; further: series mostly up to about 63 µM; nearly all actives have a fitted effect of over 30% in size)
How it was run: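 GeneBLAzer PPARg UAS-bla HEK293H cells carrying a UAS-driven beta-lactamase reporter were plated at 3000 cells/well, preincubated 5 h at 37C, then given compound for 17 h at 37C; LiveBLAzer B/G FRET substrate was read after 1 h at room temperature.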

[13] = qHTS assay to identify small molecule antagonists of the peroxisome proliferator-activated receptor gamma (PPARg) signaling pathway - cell viability counter screen (AID 743194); further: nearly all actives have a fitted effect of over 55% in size
How it was run: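 PPARg-UAS-bla HEK293H cells were plated, rested 5 h at 37 C, then treated with compounds plus rosiglitazone (50 nM final) for 17 h at 37 C; viability was then read by CellTiter-Glo luminescence after 30 min at room temperature.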

[14] = qHTS assay for small molecule agonists of the antioxidant response element (ARE) signaling pathway (AID 743202; active means well fitted activation curve with a large enough effect in the signal ratio in the repeat runs, not every such curve was filed as active; the % refers to the signal ratio)
How it was run: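 Following a 16 h, 37 C exposure of reporter HepG2 cells (ARE-driven beta-lactamase, 2,000 cells/well) to compounds, FRET substrate was applied for 2 h at room temperature and fluorescence intensity recorded.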

[15] = qHTS assay for small molecule agonists of the antioxidant response element (ARE) signaling pathway - cell viability counter screen (AID 743203; calls by dose curve; further: nearly all actives have a fitted effect of over 55% in size)
How it was run: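 ATP content via CellTiter-Glo luminescence served as the viability measure. Cells: ARE-bla HepG2, 2,000 per well. Exposure: 16 hrs, 37C/5% CO2.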

[16] = qHTS assay for small molecule activators of the heat shock response signaling pathway - cell viability counter screen (AID 743209); further: nearly all actives have a fitted effect of over 50% in size
How it was run: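 Compounds dissolved in DMSO were added to overnight-plated HSE-bla HeLa cells and left 5 h at 37 C. Cell viability was quantified by luminescence using CellTiter-Glo.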

[17] = qHTS assay for small molecule activators of the heat shock response signaling pathway (AID 743210; active means well fitted activation curve with a large enough effect in the signal ratio in the repeat runs, with a control signal flat, not every such curve was filed as active; the % refers to the signal ratio; further: series mostly up to about 63 µM)
How it was run: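 Heat shock element–beta-lactamase HeLa reporter cells; qHTS with compounds for 5 h at 37 C; detection by FRET substrate fluorescence after 2.5 h at RT.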

[18] = qHTS assay to identify small molecule antagonists of the thyroid receptor (TR) signaling pathway (AID 743065); further: nearly all actives have a fitted effect of over 55% in size; further: potency means the concentration at half of the fitted maximal effect
How it was run: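 GH3.TRE-Luc rat pituitary cells carrying two TR response elements driving luciferase were plated for 4 h, given compound plus 1 nM T3 (final), and incubated 23.5 h at 37 C. ONE-Glo luminescence measured reporter inhibition; CellTiter-Fluor fluorescence tracked cytotoxicity.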

[19] = molecular target: Aromatase (Homo sapiens) (UniProt P11511); experiment: qHTS assay to identify aromatase inhibitors (AID 743083)
Chain of Aromatase (Homo sapiens) (P11511 whole entry, looked up): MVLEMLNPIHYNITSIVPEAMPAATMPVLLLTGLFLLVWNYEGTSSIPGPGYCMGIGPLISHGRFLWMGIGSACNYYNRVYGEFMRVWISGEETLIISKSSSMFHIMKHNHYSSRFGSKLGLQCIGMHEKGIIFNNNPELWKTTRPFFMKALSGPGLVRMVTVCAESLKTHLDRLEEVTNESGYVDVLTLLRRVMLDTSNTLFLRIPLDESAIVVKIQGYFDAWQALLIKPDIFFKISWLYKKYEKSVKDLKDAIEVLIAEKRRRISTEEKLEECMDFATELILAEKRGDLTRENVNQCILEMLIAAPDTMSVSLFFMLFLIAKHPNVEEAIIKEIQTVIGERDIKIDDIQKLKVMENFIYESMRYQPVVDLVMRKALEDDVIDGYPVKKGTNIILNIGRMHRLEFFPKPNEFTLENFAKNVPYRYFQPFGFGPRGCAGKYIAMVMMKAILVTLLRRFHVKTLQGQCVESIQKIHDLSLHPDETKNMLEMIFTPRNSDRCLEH

[20] = qHTS assay to identify small molecule that activate the aryl hydrocarbon receptor (AhR) signaling pathway - cell viability counter screen (AID 743086);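 further: HepG2 liver cells carrying the AhR DRE luciferase reporter; series mostly up to about 70 µM; nearly all actives have a fitted effect of over 45% in size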
How it was run: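 HepG2-AhR-luc (HG2L7.5c1) cells, 4000/well, were preincubated 5 h at 37C, exposed to compound in qHTS format for 24 hr at 37C, then given CellTiter-Fluor for 30 min; viability was read as fluorescence in the reporter wells.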

Row | Structure (SMILES) | Potency [1] | Potency [2] | Potency [3] | outcome [4] | Potency [5] | Potency [6] | Potency [7] | outcome [8] | Potency [9] | Potency [10] | outcome [11] | outcome [12] | Potency [13] | Potency [14] | outcome [15] | outcome [16] | outcome [17] | Potency [18] | Potency [19] | Potency [20]
1 | C=C(C)[C@@H]1CCC2=CC(=O)C[C@@H](C)[C@]2(C)C1 | inactive | inactive | inactive | inactive | inactive | inactive | inactive | inactive | inactive | inactive | inactive | inactive | inactive | inactive | inactive | inactive | inactive |  |  | 
2 | COC(=O)[C@H]1[C@H]2C[C@@H]3c4[nH]c5cc(OC)ccc5c4CCN3C[C@H]2C[C@@H](OC(=O)COc2ccc(OC)cc2)[C@@H]1OC | inactive |  |  | inactive | inactive | inactive | inactive | inactive | inactive |  |  |  | inactive | inactive | inactive | inactive |  | 23.7 µM (active) | inactive | inactive
3 | Oc1ccc2c(c1)OC[C@@H](N1CCC(O)(c3ccc(F)cc3)CC1)[C@H]2O | inactive |  |  | inactive | inactive | 9.44 µM (active) |  | inactive | inactive |  | inactive | inactive |  |  | inactive | inactive | inactive | inactive | inactive | inactive
4 | C=C(C)C(=O)NCCCN(C)C | inactive |  |  | inactive |  |  |  | inactive | inactive | inactive | inactive | inactive | inactive | inactive | inactive | inactive | inactive | inactive | inactive | inactive
5 | CCN1CCCC1CNC(=O)c1cc(S(N)(=O)=O)ccc1OC (stereo not given) | inactive | inactive |  | inactive |  |  |  | inactive | inactive |  | inactive |  |  | inactive | inactive | inactive | inactive | inactive | inactive | inactive
6 | CC(O)CN(CCCN(C)C)CCCN(C)C (stereo not given) | inactive | inactive |  |  |  |  |  | inactive |  |  |  |  |  | inactive |  | inactive | inactive | inactive |  | 
7 | CCN1CCN(c2cc3c(cc2F)c(=O)c(C(=O)O)cn3C2CC2)CC1 | inactive | inactive |  | inactive |  |  |  | inactive |  | inactive | inactive | inactive | inactive | inactive |  | inactive | inactive | inactive | inactive | inactive
8 | CCC(=O)/C=C/c1ccc(OC)cc1 | inactive | inactive | inactive |  | inactive | inactive | inactive | inactive | inactive | inactive | inactive | inactive | inactive | inactive | inactive | inactive | inactive |  | inactive | inactive
9 | COc1ccc(N=[N+]([O-])c2ccc(OC)cc2)cc1 | inactive | inactive |  | inactive | inactive | 0.0679 µM (active) |  | inactive | inactive | 9.59 µM (active) | inactive | inactive | inactive |  |  | inactive | inactive |  | inactive | inactive
10 | Cc1ccc(N)cc1[N+](=O)[O-] | inactive | inactive |  | inactive |  |  |  | inactive | inactive |  |  | inactive | inactive | inactive | inactive | inactive | inactive | inactive |  | inactive
11 | NS(=O)(=O)c1cc2c(cc1C(F)(F)F)NC(Cc1ccccc1)NS2(=O)=O (stereo not given) | inactive | inactive |  | inactive |  |  |  | inactive | inactive | inactive | inactive |  | inactive | inactive |  | inactive | inactive | inactive | inactive | 
12 | N#CC1(O)CCCCC1 | inactive | inactive |  | inactive |  |  |  | inactive | inactive | inactive | inactive | inactive |  | inactive | inactive | inactive | inactive | inactive |  | 
13 | O=C(O)/C=C/c1ccc(Cn2ccnc2)cc1 | inactive |  |  | inactive |  |  |  | inactive | inactive | inactive | inactive |  | inactive | inactive | inactive | inactive | inactive |  | inactive | inactive
14 | C=C(C)[C@H]1CC=C(C)CC1 | inactive |  | inactive | inactive | inactive | inactive | inactive | inactive | inactive | inactive |  |  |  | inactive | inactive | inactive | inactive |  | inactive | inactive
15 | Cc1nc(-c2ccc(OCC(C)C)c(C#N)c2)sc1C(=O)O | inactive | inactive |  |  | inactive |  |  | inactive | inactive | 0.0298 µM (active) | inactive |  | inactive |  | inactive | inactive | inactive | 13.3 µM (active) | inactive | inactive
16 | c1ccc(SCCSc2ccccc2)cc1 | inactive | inactive |  |  |  |  |  | inactive | inactive |  | inactive |  |  | inactive | inactive | inactive | inactive | inactive | inactive | inactive
17 | CCCCCCCCCCCCI | inactive | inactive |  | inactive |  |  |  | inactive |  |  |  |  | inactive | inactive |  | inactive | inactive | inactive |  | inactive
18 | Cc1ccccc1Br | inactive |  |  | inactive |  |  |  | inactive | inactive | inactive | inactive |  |  | inactive |  | inactive | inactive |  | inactive | inactive
19 | c1ccc2cnncc2c1 |  | inactive | inactive | inactive | inactive | inactive | inactive | inactive | inactive | inactive | inactive | inactive | inactive | inactive | inactive | inactive | inactive | inactive | inactive | inactive
